Reference: ChEMBL document CHEMBL1157539, “Thousands of chemical starting points for antimalarial lead identification” (Nature, 2010)

Legend:
Assay type in all cases: functional
[1] = system: Plasmodium falciparum; experiment: GSK_TCMDC: Inhibition of Plasmodium falciparum 3D7 in whole red blood cells, using parasite LDH activity as an index of growth. Test compounds present at 2uM
[2] = system: Plasmodium falciparum; experiment: GSK_TCMDC: Inhibition of Plasmodium falciparum Dd2 in whole red blood cells, using parasite LDH activity as an index of growth. Test compounds present at 2uM
[3] = system: HepG2; experiment: GSK_TCMDC: Percent inhibition of human HepG2 cell line. Test compounds present at 10uM.

SMILES | Inhibition [1] [%] | Inhibition [2] [%] | Inhibition [3] [%]
Cc1cccc2c1NC(=O)/C2=N/NC(=S)N(C)C | 96 | 59 | 48
O=C(Cc1cccc(Cl)c1)Nc1cccc(-c2c[nH]c3nc(Nc4ccccc4)ncc23)c1.O=C(O)C(F)(F)F | 99 | 70 | 5
O=C(Nc1ccc(-c2nc3ccccc3[nH]2)cc1)c1cccc([N+](=O)[O-])c1 | 100 | 56 | 45
COc1ccc(-c2ccc3c(-c4cccc(S(C)(=O)=O)c4)cnc(N)c3c2)cc1 | 89 | 12 | 41
CC(C)(C)N1CCC(N(Cc2ccc(-c3ccc(C(F)(F)F)cc3)cc2)C(=O)Cn2c(CCc3cccc(F)c3F)cc(=O)c3ccccc32)CC1.O=C(O)C(O)C(O)C(=O)O | 100 | 97 | 100
O=C(C=Cc1ccccc1)Nc1ccc(C#CC=Cc2ccc(NC(=O)C=Cc3ccccc3)cc2)cc1 | 100 | 3 | 26
Cc1cc(N/N=C/c2cccc([N+](=O)[O-])c2)c2ccccc2n1 | 100 | 98 | 0
O=C(Nc1cccc(CN2CCCN(Cc3cccc(O)c3)CC2)c1)c1ccc(Cl)c(Cl)c1.O=C(O)C(F)(F)F | 100 | 79 | 25
CCN(CC)CCCN(C(=O)Nc1c(Cl)cncc1Cl)c1nc(-c2ccc(F)cc2)cs1 | 100 | 93 | 37
Cn1cc(CN2CCCC(COC(c3ccc(F)cc3)c3ccc(F)cc3)C2)cn1 (stereo not given) | 98 | 100 | 15
Cc1nc(N2CCC(C)CC2)c2c3c(sc2n1)CCCC3 | 93 | 39 | 13
O=C(Cc1cccnc1)Nc1cccc(-c2cccc(-c3nc4cc(C(F)(F)F)ccc4[nH]3)c2)c1 | 99 | 38 | 42
O=C(O)C(F)(F)F.OCC1CCN(Cc2cccc(-c3cccc(-c4nc5cc(C(F)(F)F)ccc5[nH]4)c3)c2)CC1 | 100 | 100 | 24
CNC(=O)COc1ccc(Nc2nnc(-c3ccc(C)c(S(=O)(=O)NCC4CCCO4)c3)c3ccccc23)cc1 (stereo not given) | 90 | 68 | 0
Cl.NC(=O)c1cccc(Nc2nccc(Nc3ccc4[nH]c(-c5ccccc5)cc4c3)n2)c1 | 100 | 98 | 28
N#CN1CC[C@H](CS(=O)(=O)c2cccc(Br)c2)C1 | 88 | 74 | 8
Cl.N#Cc1ccc2c(c1)CCN(CCC1CCC(NC(=O)/C=C/c3ccc4[nH]ccc4c3)CC1)CC2 (stereo not given) | 93 | 27 | 2
COc1ccc(-c2cncc3ccc(C(=O)NCc4ccncc4)nc23)cc1 | 100 | 98 | 25
COc1cc(Cc2cnc(NCCN3CCNCC3)nc2N)ccc1OCc1ccc(C(F)(F)F)cc1 | 98 | 4 | 12
CCOc1ccc(Br)cc1/C=C/C(=O)Nc1ccc2c(c1)CN(C)CCC2.O=C(O)C(F)(F)F | 97 | 37 | 18

SMILES | Inhibition [1] [%] | Inhibition [2] [%] | Inhibition [3] [%]
CC1CCN(c2nc(C(=O)Nc3ccc(F)cc3C(F)(F)F)c(C(C)C)s2)CC1.O=C(O)C(F)(F)F | 100 | 66 | 5
Cc1cccc2nc(-c3ccc(-c4cccc(CNC5CCN(C)CC5)c4)s3)[nH]c12.O=C(O)C(F)(F)F | 98 | 73 | 21
COc1cc(OC)c(NC(=O)Nc2ccnc3ccccc23)cc1Cl | 97 | 9 | 19
NC1CCN(CCNCc2cccc(-c3ccc(-c4nc5cc(F)ccc5[nH]4)cc3)c2)C1.O=C(O)C(F)(F)F (stereo not given) | 99 | 4 | 8
O=C(O)C(F)(F)F.O=S(=O)(NCCN1CCCC1)c1ccc(-c2ccc(CNCc3ccc(F)cc3)cc2)cc1 | 94 | 44 | 42
CCc1c[nH]c2c(N3CCCS3(=O)=O)cc(C(=O)N[C@@H](Cc3ccccc3)[C@H](O)CNC(C)(C)c3cccc(C(F)(F)F)c3)cc12.O=CO | 97 | 99 | 20
O=C(CN(c1cccc(C(F)(F)F)c1)S(=O)(=O)c1ccc(Cl)cc1)NCCC(c1ccccc1)c1ccccc1 | 94 | 50 | 14
Cc1c(CNCCN2CCCCC2)c(C(=O)O)c(C)n1Cc1ccc(Cl)cc1 | 97 | 93 | 4
Cc1ccc(NC(=O)c2cccc(CN3CCCN(CC4CCCCC4)CC3)c2)cc1F.O=C(O)C(F)(F)F | 85 | 42 | 22
O=C(Nc1ccccc1)N1CCOC(CCN2CCC(F)(F)CC2)(c2ccc(Cl)c(Cl)c2)C1 (stereo not given) | 100 | 100 | 20
O=C(/C=C/c1ccc(Cl)c(Cl)c1)NCCCCCN1CCCN(C(=O)Nc2ccc([N+](=O)[O-])cc2)CC1 | 97 | 28 | 32
COc1cc(C(=O)N2C(c3nccs3)C(C(=O)N(OC)C(C)c3ccccc3)CC2(CC(C)C)C(=O)OC(C)(C)C)ccc1C(C)(C)C (stereo not given) | 92 | 92 | 12
CCc1ccc(NC(=O)c2cccc(CN3CCCN(Cc4cccc(O)c4)CC3)c2)cc1.O=C(O)C(F)(F)F | 99 | 50 | 53
O=C(NCCN1CCCC1)c1cccc(-c2ccc(-c3nc4cc(F)ccc4[nH]3)cc2)c1 | 99 | 85 | 33
Cl.O=C(Nc1ccc(Cl)c(Cl)c1)Nc1ccc2nccc(N3CCNCC3)c2c1 | 99 | 62 | 18
COc1ccc2nccc([C@H](O)CN3CCC(NCc4nc5cccc(F)c5[nH]4)CC3)c2c1.O=C(O)C(=O)O | 98 | 0 | 0
CCOC(=O)c1ccc2[nH]c(-c3ccc(C(=O)NC4CCN(Cc5ccccc5)CC4)s3)nc2c1 | 100 | 95 | 32
CCc1c(C)nc(-n2nc(C)cc2NC(=O)CC(c2ccccc2)c2ccccc2)[nH]c1=O | 97 | 98 | 41
COc1cc(NC(=O)c2sc(-c3ccc(Cl)cc3)cc2NC(=O)CN2CC[C@@H](O)C2)ccc1OCCN1CCCC1 | 90 | 79 | 56
CCCCCCN1CCC(NCc2ccc(CN(C)C)cc2)CC1.O=C(O)C(F)(F)F | 92 | 26 | 18

SMILES | Inhibition [1] [%] | Inhibition [2] [%] | Inhibition [3] [%]
CCN1CCN(c2ccc(Nc3ccnc4ccc(Br)cc34)cc2)CC1 | 98 | 86 | 37
CN(C)CCCOc1ccc(CCCCc2ccc(Cl)cc2C(=O)c2ccccc2)cc1.O=C(O)C(=O)O | 92 | 8 | 8
CN(Cc1cccc(F)c1)C1CCN(c2cc(NC(=O)c3cccc(F)c3)ccn2)CC1.O=C(O)C(F)(F)F | 94 | 13 | 12
COc1cc2nc(N3CCC(CNC(=O)c4ccc(-c5ccc(Cl)cc5)cc4)CC3)nc(N)c2cc1OC | 100 | 100 | 99
COC1CCC(C(=O)Nc2ccc(-c3cccc(-c4nc5cccc(C)c5[nH]4)c3)cc2)CC1 (stereo not given) | 97 | 60 | 89
O=C(Cn1cc(C=C2SC(=NC3CCCC3)N(C3CCCC3)C2=O)c2ccccc21)N1CCCC1 | 100 | 100 | 5
O=C(NC1CC1)c1ccc(N2CCN(Cc3ccc(Cl)cc3)CC2)nc1.O=C(O)C(F)(F)F | 84 | 81 | 16
O=[N+]([O-])c1nc(Br)n(Cc2ccc(Cl)cc2)n1 | 96 | 95 | 0
CC(OC(=O)c1ccc(C(=O)NCC2CC2)cc1)C(C)(C)C (stereo not given) | 93 | 86 | 10
CC(C)(C)NC(=O)COC(=O)c1c2c(nc3ccccc13)C(=Cc1ccc3c(c1)OCO3)CCC2 | 90 | 82 | 7
COc1ccc(Nc2nc(N3CCCC3)c3ccccc3n2)cc1.Cl | 100 | 98 | 40
O=C(Nc1ccc(OC2CCN(Cc3ccccc3)C2)c(Cl)c1)c1ccc(F)cc1.O=C(O)C(F)(F)F (stereo not given) | 90 | 87 | 7
O=C(NCc1ccc(Cl)c(Cl)c1)[C@H]1CNCCN1C(=O)c1ccccc1.O=C(O)C(F)(F)F | 97 | 4 | 0
CCCCN(CCCC)/C(=N/C(=N)NCc1ccc(Cl)c(Cl)c1)NCCCCCCN/C(=N\C(=N)NCc1ccc(Cl)c(Cl)c1)N(CCCC)CCCC | 100 | 96 | 9
O=C(O)C(F)(F)F.O=S(=O)(NC1CCN(c2ccnc3ccccc23)C1)c1ccc(OC(F)(F)F)cc1 (stereo not given) | 88 | 0 | 34
COc1ccc(CCN(C)CCCOc2ccc(NC(=O)COc3cccc4sc5ccccc5c(=O)c34)cc2)cc1OC | 94 | 90 | 99
COc1cc2nccc(Nc3ccc4c(cnn4Cc4cccc(F)c4)c3)c2cc1OC.Cl | 100 | 99 | 29
COc1cccc(CN2CCCN(Cc3cccc(NC(=O)c4ccc(-c5ccccc5)cc4)c3)CC2)c1.O=C(O)C(F)(F)F | 86 | 8 | 35
CN1CCN(CCCN(Cc2csc(-c3ccc(CNCc4ccccc4)cc3)n2)S(=O)(=O)c2ccc(F)cc2)CC1.O=C(O)C(F)(F)F | 100 | 80 | 21
CC1CCN(C(=O)[C@H](Cc2c[nH]c3ccccc23)NS(=O)(=O)c2ccc(Cl)cc2)CC1 | 100 | 99 | 0
